The structures appear in SMILES notation. Calls of active or inactive are those of the source. Calls come from the whole dose curve; as a rule, active = well fitted cell-killing curve with a large enough effect in the repeat runs; inconclusive = weak or mixed curves, or effect the other way; inactive = flat fitted curve, though single readings scatter.

The assay is described as follows: qHTS assay to identify small molecule HDAC inhibitors - cell viability counter screen (AID 1259365). Note: nearly all actives have a fitted effect of over 50% in size. As to conditions: HCT-116 viability, CellTiter-Glo ATP luminescence, 2 h; series mostly up to 92.4 µM. An excerpt:
U.S. Tox21 Program National Center for Advancing Translational Sciences [NCATS] NIH Chemical Genomics Center [NCGC] U.S. Environmental Protection Agency [EPA] National Institutes of Environmental Health Sciences [NIEHS] National Toxicology Program [NTP] U.S. Food and Drug Administration [FDA] Tox21 Assay Overview: Histone deacetylases (HDACs) are a group of epigenetic enzymes that regulate gene expression by histone deacetylation. HDACs are capable of introducing epigenetic modifications and such aberrations contribute to the onset and progression of several human diseases, thus making HDACs a popular therapeutic target. For identifying endogenous class I/II HDAC inhibitors a homogenous, luminogenic HDAC I/II cell based assay was used to measure the relative activity of class I and II HDACs from cells. Wild type HCT-116 cells were used to screen Tox21 compound libraries for identifying class I/II HDAC inhibitors.
Tox21 Assay Protocol Summary: HCT-116 cells were dispensed at 1,500 per well in 5uL of culture medium into white solid bottom 1536-well plates (Greiner Bio-One, Monroe, NC) using a Multidrop Combi (Thermo Scientific, Waltham, MA) dispenser. The assay plates were incubated at 37 C and 5% CO2 for an overnight, and then 23nL of compounds dissolved in DMSO and positive control were transferred using a Pintool station (Wako, San Diego, CA). The assay plates were incubated at 37C and 5% CO2 for 2hr. After compound treatment, 4uL of CellTiter-Glo reagent (Promega Corporation, Madison, WI) was added to each well of the assay plates using Flying Reagent Dispenser (FRD, Aurora Discovery, San Diego, CA) and incubated the assay plates at room temperature for 30min. The luminescence signal was quantified using a ViewLux plate reader (Perkin Elmer, Shelton, CT).
Consider `O=C(c1ccccc1)c1ccc(O)cc1O`, for which the call was inactive.
On to `O=C1c2cccc(O)c2C(=O)c2c(O)cccc21`, for which the call was inactive.
The entry for `C#C[C@]1(O)CC[C@H]2[C@@H]3CCC4=Cc5oncc5C[C@]4(C)[C@H]3CC[C@@]21C` is “inactive”.
Regarding `C=C(C)C(=O)OCCOC(=O)C(=C)C`, the compound was classed as inactive.
For `CC(C)OC=O`, the compound was called inactive.
Then `COc1ccc(C(=O)CC(=O)c2ccc(C(C)(C)C)cc2)cc1`, with “inactive”.
The entry for `CC(=O)c1ccccn1` is “inactive”; for `C[C@]12CCC(=O)C=C1CC[C@@H]1[C@@H]2C(=O)C[C@@]2(C)[C@H]1CC[C@]2(O)C(=O)CO` it is “inactive”; for `Cc1[nH]c(=O)c(C#N)cc1-c1ccncc1` it is “inactive”.
Then `O=C1OC2(c3cc(Br)c(O)c(Br)c3Oc3c2cc(Br)c(O)c3Br)c2c(Cl)c(Cl)c(Cl)c(Cl)c21`, with “inactive”; and `OC(CCl)CCl`, with “inactive”.
`Oc1ccc(O)cc1`: the result was inactive.
The entry for `Nc1ccccc1N` is “inactive”.
The entry for `CCC(C)OC(=O)c1ccc(O)cc1` (stereo not given) is “inactive”.
Then `Cc1ncc[nH]1`, with “inactive”; and `Nc1ncn([C@@H]2O[C@H](CO)[C@@H](O)[C@H]2O)c(=O)n1`, with “inactive”.
On to `O=S(=O)(O)c1ccc(O)cc1`, for which the outcome was inactive.
With `O=C(Nc1ccc(Cl)cc1)Nc1ccc(Cl)c(Cl)c1`, the outcome was inactive.
The entry for `CNCCCC12CCC(c3ccccc31)c1ccccc12` is “inactive”; for `CCCCCCCCCC(=O)OC` it is “inactive”; for `COC(=O)CCC(=O)OC` it is “inactive”.
In the case of `CC(C)=CCCC(C)CCO` (stereo not given), the call was inactive.
Then `CN(C)c1nc(N(C)C)nc(N(C)C)n1`, with “inactive”; and `Cc1cccc(N(C)C(=S)Oc2ccc3ccccc3c2)c1`, with “inactive”; and `C/C=C/C(=O)O`, with “inactive”.
The entry for `Clc1nc(Cl)c(Cl)c(Cl)c1Cl` is “inactive”.
Then `CCCCc1oc2ccccc2c1C(=O)c1cc(I)c(OCCN(CC)CC)c(I)c1`, with “inactive”.
As to `CC(C)Oc1ccc2c(=O)c(-c3ccccc3)coc2c1`, the call was inactive.
The entry for `COc1c(Cl)c(Cl)c(Cl)c(Cl)c1Cl` is “inactive”; for `c1ccncc1` it is “inactive”.
With `CC(=O)O[C@]1(C(C)=O)CC[C@H]2[C@@H]3C=C(Cl)C4=CC(=O)[C@@H]5C[C@@H]5[C@]4(C)[C@H]3CC[C@@]21C`, the compound was classed as inactive.
The entry for `Nc1ccc(Nc2ccccc2)cc1` is “inactive”.
The entry for `CC1=CC2C3CC(C=C3C)C2C1` (stereo not given) is “inactive”.
Then `CC(C)CC(C)(O)C#CC(C)(O)CC(C)C` (stereo not given), with “inactive”; and `C=CC(C)(CCC=C(C)C)OC(C)=O` (stereo not given), with “inactive”; and `Cc1c(C(N)=O)cc([N+](=O)[O-])cc1[N+](=O)[O-]`, with “inactive”.
As to `CCCC(=O)O`, the result was inactive.
The entry for `CC(C)=CCC/C(C)=C\CO` is “inactive”; for `O=c1oc(=O)c2cc3c(=O)oc(=O)c3cc12` it is “inactive”.
On to `CCCCNS(=O)(=O)c1ccccc1`, for which the compound was called inactive.

These data come from PubChem BioAssay (Tox21).
